Pf Dd2 growth: blocks growth of Plasmodium falciparum Dd2 parasites. P. falciparum Dd2 growth, SYBR Green, 72 h; hits give low values. activity change, % at 10 µM. 94,000 tested, 2.3% active. AID 1159554; in the data active means activity change below about -80%; inconclusive means no clear call, values can overlap the other calls
C diff HTS: inhibitors of Clostridium difficile growth; Clostridium difficile clinical isolate growth, OD600, 24 h; hits give low values; growth activity, negative = inhibition, % at 16 µg/mL (by protocol); 86,000 tested, 0.25% active;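 active means mean growth activity at or below -80% and every replicate also at or below -80%; inconclusive means mean at or below -80% but some replicate above -80%; inactive means mean growth activity above -80%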
T cruzi growth-1: inhibitors of T. cruzi proliferation. T. cruzi beta-gal in NIH3T3, GalScreen luminescence, 90 h. inhibition, % at 8.34 µM. 77,000 tested, 5.9% active. AID 624255;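 active means mean inhibition above about 93%, with at least 55% of replicates each passing it, limit read from the data, passing the limit was not always enough; inconclusive means only one of those two conditions holds; inactive means neither condition holds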
T cruzi growth-2: Trypanosoma cruzi proliferation inhibition | T. cruzi beta-gal in NIH3T3, GalScreen luminescence, 90 h | AID 651739 | 5,600 tested, 72% active | shares compounds with T cruzi growth-1 | inhibition, % at 8.35 µM;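 active means mean replicate inhibition above about 95% and at least 55% of replicates individually reaching it, limit read from the data; inconclusive means only one of the two criteria is met; inactive means neither criterion is met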
T cruzi growth-3: Trypanosoma cruzi proliferation inhibition; T. cruzi beta-gal in NIH3T3, GalScreen luminescence, 90 h; shares compounds with T cruzi growth-1; inhibition, % at 2.09 µM; 5,600 tested, 21% active;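 active means mean inhibition above about 95%, with at least 55% of replicates also reaching it, limit read from the data; inconclusive means meets just one of the two conditions; inactive means meets neither condition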
3T3 cytotox: cytotoxicity in mouse NIH/3T3 fibroblasts | shares compounds with T cruzi growth-1 | NIH/3T3 viability, CellTiter-Glo ATP luminescence, 90 h | cytotoxicity (signal decrease), % at 8.35 µM | 5,600 tested, 14% active | AID 651742;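 active means mean signal decrease across replicates above about 35% based on untreated-well scatter, with enough replicates individually passing, limit read from the data; inconclusive means no rule stated though some were filed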
NIH3T3 tox 2: NIH/3T3 (mouse) viability loss; shares compounds with T cruzi growth-1; AID 651744; 5,600 tested, 56% active; inhibition, % at 24.9 µM; NIH/3T3 viability, CellTiter-Glo ATP luminescence, 90 h;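 active means mean loss of cell viability signal at or above a set limit, and enough replicates individually reaching it; inconclusive means meets only the mean limit or only the replicate share; inactive means meets neither condition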
Hits are given with their value; . = inactive; ? = inconclusive; / = no result shown. Hits are enriched below; roughly 6.7% of the tested compounds scored in any of these assays.

SMILES | Pf Dd2 growth | C diff HTS | T cruzi growth-1 | T cruzi growth-2 | T cruzi growth-3 | 3T3 cytotox | NIH3T3 tox 2
CO[C@H]1CN(C)C(=O)c2ccc(NS(=O)(=O)c3ccccc3C)cc2OC[C@H](C)N(C)C[C@H]1C | . | / | . | / | / | / | /
CCCN(C)C[C@@H]1OCCCC[C@H](C)Oc2ccc(NC(=O)c3ccccc3)cc2C(=O)N([C@H](C)CO)C[C@@H]1C | / | . | . | / | / | / | /
C[C@H]1CN([C@@H](C)CO)C(=O)CCCn2nncc2CO[C@H]1CN(C)S(=O)(=O)c1cccc(F)c1 | . | . | . | / | / | / | /
CCCC(=O)N1CC2(C1)CN(C(=O)C1CCOCC1)[C@H](CO)c1[nH]c3cc(OC)ccc3c12 | . | . | / | / | / | / | /
CCCNC(=O)N[C@@H]1CC[C@@H](CCn2cc(-c3cccc(F)c3)nn2)O[C@H]1CO | . | / | . | / | / | / | /
C[C@H]1CCCCO[C@@H](CN(C)S(=O)(=O)c2ccc(F)cc2)[C@@H](C)CN([C@@H](C)CO)C(=O)c2cc(NC(=O)Nc3ccc(F)cc3)ccc2O1 | ? | . | 96 | 105 | 99 | . | 43
Cc1ccc(S(=O)(=O)N(C)C[C@@H]2Oc3ncc(C#Cc4cccc(F)c4)cc3C(=O)N([C@H](C)CO)C[C@@H]2C)cc1 | . | . | 121 | 99 | . | ? | 52
C[C@@H]1CN([C@@H](C)CO)C(=O)c2cc(NS(C)(=O)=O)ccc2O[C@@H](C)CCCCO[C@@H]1CN(C)C(=O)NC1CCCCC1 | . | / | . | / | / | / | /
C[C@@H]1CN([C@H](C)CO)C(=O)Cc2cc(NC(=O)CCN3CCOCC3)ccc2O[C@@H]1CN(C)C(=O)Nc1ccccc1 | . | . | . | / | / | / | /
COc1ccc(S(=O)(=O)N(C)C[C@@H]2OCc3cnnn3CCCC(=O)N([C@H](C)CO)C[C@H]2C)cc1 | . | . | . | / | / | / | /
C[C@@H]1CN([C@@H](C)CO)C(=O)c2ccccc2-c2ccccc2CO[C@@H]1CN(C)C(=O)Nc1ccnc(N2CCOCC2)c1 | . | . | 106 | 107 | . | . | 28
C[C@@H]1CN([C@H](C)CO)C(=O)c2cc(NS(=O)(=O)c3ccc(Cl)cc3)ccc2O[C@@H]1CN(C)Cc1ccc(C(=O)Nc2ccccc2N)cc1 | . | . | ? | . | . | . | 46
C[C@@H]1CCCCO[C@@H](CN(C)CC2CC2)[C@H](C)CN([C@@H](C)CO)C(=O)c2cc(NC(=O)c3ccccc3)ccc2O1 | . | . | / | / | / | / | /
C[C@H]1CN([C@@H](C)CO)S(=O)(=O)c2ccc(C#Cc3ccc(F)cc3)cc2O[C@H]1CN(C)C(=O)c1ccccn1 | . | . | ? | 108 | . | . | .
COc1cccc(S(=O)(=O)N(C)C[C@H]2Oc3ncc(C#CCN(C)C)cc3C(=O)N([C@@H](C)CO)C[C@@H]2C)c1 | . | . | . | / | / | / | /
Cc1noc(C)c1NC(=O)N(C)C[C@H]1Oc2ccc(N(C)C)cc2C(=O)N([C@H](C)CO)C[C@@H]1C | . | . | . | / | / | / | /
C[C@H](CO)N1C[C@H](C)[C@H](CN(C)C(=O)NC2CCCCC2)Oc2cc(/C=C/c3ccccc3)ccc2S1(=O)=O | . | . | / | / | / | / | /
COCC(=O)Nc1ccc2c(c1)C(=O)N(C)C[C@H](OC)[C@H](C)CN(C(C)=O)[C@@H](C)CO2 | . | . | . | / | / | / | /
CNC(=O)C[C@@H]1CC[C@@H]2[C@@H](COc3ccc(NC(=O)c4ccc(C(F)(F)F)cc4)cc3C(=O)N2C)O1 | . | . | . | / | / | / | /
C[C@H](CO)N1C[C@H](C)[C@H](CN(C)C(=O)C2CCCCC2)Oc2cc(C#CCN(C)C)ccc2S1(=O)=O | . | . | / | / | / | / | /
C[C@H]1CN([C@@H](C)CO)C(=O)Cc2cc(NS(=O)(=O)c3ccc(Cl)cc3)ccc2O[C@@H]1CN(C)Cc1ccc2c(c1)OCO2 | . | . | 107 | 98 | . | . | .
C[C@@H]1CCCCO[C@H](CN(C)C(=O)NC2CCCCC2)[C@H](C)CN([C@@H](C)CO)C(=O)c2cc(NC(=O)Nc3cccc4ccccc34)ccc2O1 | . | . | 108 | 106 | . | . | .
COc1ccc(C#Cc2cnc3c(c2)C(=O)N([C@H](C)CO)C[C@@H](C)[C@H](CN(C)C(=O)c2ccccc2F)O3)cc1 | . | . | . | / | / | / | /
C[C@H](CO)N1C[C@H](C)[C@H](CN(C)Cc2cccc(C(F)(F)F)c2)Oc2ncc(-c3ccccc3)cc2C1=O | . | . | 119 | 99 | . | . | .
CN1c2ccc(-c3cccc(C#N)c3)cc2[C@@H]2[C@@H](CCN2S(=O)(=O)c2ccccc2)[C@@H]1CO | . | . | 116 | 99 | . | 51 | .
SMILES | Pf Dd2 growth | C diff HTS | T cruzi growth-1 | T cruzi growth-2 | T cruzi growth-3 | 3T3 cytotox | NIH3T3 tox 2
COc1ccc(S(=O)(=O)N(C)C[C@@H]2Oc3ncc(-c4ccncc4)cc3C(=O)N([C@@H](C)CO)C[C@@H]2C)cc1 | . | . | . | / | / | / | /
CCC(=O)N1[C@@H](CO)[C@@H](c2ccc(-c3cccnc3)cc2)[C@@H]1CN(CC)C(C)=O | . | . | 98 | . | . | . | .
C[C@H](CO)N1C[C@H](C)[C@H](CN(C)C(=O)Nc2ccc(F)cc2)OCCCC[C@H](C)Oc2ccc(NC(=O)Nc3ccccc3)cc2C1=O | . | . | 123 | 107 | . | . | .
C[C@@H]1CN([C@H](C)CO)C(=O)c2cc(NC(=O)Nc3ccc(C(F)(F)F)cc3)ccc2O[C@@H](C)CCCCO[C@@H]1CN(C)S(=O)(=O)c1ccc(F)cc1 | . | / | . | / | / | / | /
Cc1ccc(S(=O)(=O)N(C)C[C@H]2Oc3cc(C#Cc4ccccc4)ccc3S(=O)(=O)N([C@@H](C)CO)C[C@@H]2C)cc1 | . | . | / | / | / | / | /
C[C@@H]1CCCCO[C@@H](CN(C)C(=O)C2CCCCC2)[C@@H](C)CN([C@@H](C)CO)C(=O)c2cc(N(C)C)ccc2O1 | . | . | . | / | / | / | /
C/C=C/c1ccc([C@@H]2[C@@H](CN(CC)C(=O)CC)N(C(C)=O)[C@H]2CO)cc1 | . | . | . | / | / | / | /
COCC#Cc1ccc2c(c1)O[C@H](CN(C)Cc1ccc(F)cc1)[C@@H](C)CN([C@H](C)CO)S2(=O)=O | . | . | . | / | / | / | /
C[C@H](CO)N1C[C@H](C)[C@H](CN(C)C)Oc2cc(C#Cc3ccc(F)cc3)ccc2S1(=O)=O | . | . | . | / | / | / | /
COc1ccc(C#Cc2cnc3c(c2)C(=O)N([C@H](C)CO)C[C@@H](C)[C@H](CN(C)C(C)=O)O3)cc1 | . | . | ? | . | . | . | 33
CCCNC(=O)[C@H]1[C@H](CO)[C@H]2Cn3c(ccc(C4=CCCC4)c3=O)[C@@H]1N2Cc1ccncc1 | . | . | 99 | . | . | . | .
CC(C)NC(=O)N1[C@H](CN(C)C(=O)c2ccccc2)[C@@H](c2ccccc2)[C@@H]1CO | . | . | . | / | / | / | /
C[C@@H]1CN([C@@H](C)CO)C(=O)c2cccc(NC(=O)NC3CCCCC3)c2O[C@H]1CN(C)Cc1ccc(Cl)c(Cl)c1 | . | . | ? | 107 | . | . | 70
C[C@H](NC(=O)C[C@@H]1C[C@@H]2c3cc(NS(C)(=O)=O)ccc3O[C@@H]2[C@H](CO)O1)c1ccccc1 | . | . | / | / | / | / | /
